From PubChem BioAssay
Activity calls are given as the source filed them. Unless noted, no rule for the calls is given here.

Columns and labels:
[1] = A549 cell viability effects, profiling panel, calcein-AM fluorescence, 48 h, basal (AID 1162); conditions: higher = more signal; also: test concentration not given here
[2] = adipocyte viability effects, profiling panel, cell-based, 3T3-L1 adipocytes, calcein-AM fluorescence, 48 h, basal (AID 1163); conditions: 3T3-L1 adipocytes viability, higher = more signal; also: test concentration not given here
[3] = HepG2 cell viability effects, profiling panel, calcein-AM fluorescence, 48 h, basal (AID 1164); conditions: higher = more signal; also: test concentration not given here
[4] = MM1S cell viability effects, profiling panel, calcein-AM fluorescence, 48 h, basal (AID 1165); conditions: higher = more signal;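 also: viability of MM1S multiple myeloma cells under basal unstimulated conditions; test concentration not given here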
[5] = basal RPMI8226 viability, no added stimulus, profiling panel, cell-based, calcein-AM fluorescence, 48 h, PK04 Diversity Set (AID 1166); conditions: RPMI8226 myeloma viability, higher = more signal;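 also: cells grown under basal conditions without added stimulus; test concentration not given here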
[6] = basal HepG2 mitochondrial membrane potential changes, profiling panel, cell-based, JC-1 fluorescence, 24 h, 100 nL compound (AID 1167); conditions: higher = more signal; also: test concentration not given here
[7] = basal 3T3-L1 adipocyte mitochondrial potential changes, profiling panel, cell-based, JC-1 fluorescence, 3T3-L1 adipocytes, 24 h, 100 nL compound (AID 1168); conditions: JC-1 mitochondrial fluorescence, higher = more signal, called active from +8 up or from −8 down; also: test concentration not given here
[8] = basal RPMI8226 mitochondrial membrane potential changes, profiling panel, cell-based, JC-1 fluorescence, 24 h, 100 nL compound (AID 1169); conditions: RPMI8226 myeloma, JC-1 mitochondrial potential fluorescence, higher = more signal; also: test concentration not given here
[9] = basal MM1S mitochondrial membrane potential changes, profiling panel, cell-based, JC-1 fluorescence, 24 h, 100 nL compound (AID 1170); conditions: higher = more signal; also: test concentration not given here
[10] = A549 lung cancer cell viability effects, profiling panel, resazurin fluorescence, 24 h, PK04 Diversity Set (AID 1171); conditions: higher = more signal, called active from +8 up or from −8 down; also: test concentration not given here
[11] = HepG2 liver cancer cell viability effects, profiling panel, resazurin fluorescence, 24 h, PK04 Diversity Set (AID 1172); conditions: higher = more signal; also: test concentration not given here
[12] = basal S. cerevisiae growth modulation, no modifier, primary screen, OD600, strain BY4716, 24 h, basal condition (AID 1173); conditions: OD600, 24 h, higher = more signal, called active from +8 up or from −8 down
[13] = MM1S myeloma cell viability, profiling panel, resazurin fluorescence, basal, 24 h, PK04 Diversity Set (AID 1174); conditions: higher = more signal, called active from +8 up or from −8 down;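 also: MM1S multiple myeloma cell line; test concentration not given here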
[14] = target: Dihydroorotate dehydrogenase (quinone), mitochondrial (Plasmodium falciparum (isolate 3D7)) (UniProt Q08210); experiment: PfDHODH enzyme inhibitors, primary screen, biochemical, C-terminal His tag, absorbance 600 nm (AID 1175); conditions: DCIP absorbance 600 nm, higher = more signal, called active from +8 up or from −8 down;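 also: recombinant parasite enzyme with a five histidine tag at its C terminus; test concentration not given here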
Dihydroorotate dehydrogenase (quinone), mitochondrial (Plasmodium falciparum (isolate 3D7)), sequence (Q08210 whole entry, looked up): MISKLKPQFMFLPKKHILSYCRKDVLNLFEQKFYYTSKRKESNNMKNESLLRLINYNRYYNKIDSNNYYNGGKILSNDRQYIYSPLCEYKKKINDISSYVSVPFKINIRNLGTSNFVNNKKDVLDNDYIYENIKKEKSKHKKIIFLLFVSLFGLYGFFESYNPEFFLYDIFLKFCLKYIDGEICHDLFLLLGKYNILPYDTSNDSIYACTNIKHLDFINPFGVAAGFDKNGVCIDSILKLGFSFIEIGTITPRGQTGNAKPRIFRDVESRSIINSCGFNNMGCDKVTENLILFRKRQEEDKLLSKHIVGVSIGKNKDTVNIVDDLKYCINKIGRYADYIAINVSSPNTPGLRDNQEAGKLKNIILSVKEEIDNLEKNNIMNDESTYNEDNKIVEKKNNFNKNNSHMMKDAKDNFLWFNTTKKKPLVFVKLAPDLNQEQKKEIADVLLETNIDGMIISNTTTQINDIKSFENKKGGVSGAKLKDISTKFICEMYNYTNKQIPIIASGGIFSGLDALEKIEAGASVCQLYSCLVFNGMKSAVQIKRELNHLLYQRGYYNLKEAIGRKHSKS

[15] = P. aeruginosa biofilm formation inhibitors, primary screen, strain PAO1, LB-PBS medium, absorbance 600 nm (AID 1176); also: test concentration not given here; conditions: P. aeruginosa PAO1 growth/biofilm, A600, 12 h; higher = more signal
[16] = S. cerevisiae RM11-1a growth modifiers, primary screen, strain RM11-1a, OD600, basal, 24 h (AID 1177); conditions: OD600, 24 h, higher = more signal, called active from +8 up or from −8 down;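 also: cultures grown under basal conditions with no added stressor; test concentration not given here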
[17] = E. coli acrAB mutant growth effects, primary screen, E. coli filamentation inducers, strain DRC39, OD650, 24 h (AID 1178); conditions: higher = more signal, called active from +8 up or from −8 down;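 also: growth measured as culture turbidity by optical density at 650 nm; test concentration not given here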
[18] = E. coli acrAB mutant growth effects, primary screen, E. coli filamentation inducers, strain DRC39, OD650, 48 h (AID 1179);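 also: screen aims at cell division blockers that make cells filament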; conditions: E. coli DRC39 delta-acrAB growth, higher = more signal, called active from +8 up or from −8 down
[19] = RPMI8226 myeloma cell viability, profiling panel, resazurin fluorescence, basal, 24 h, PK04 Diversity Set (AID 1180); conditions: higher = more signal;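 also: RPMI8826 multiple myeloma cell line at 5000 cells per well; test concentration not given here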
[20] = target: E3 ubiquitin-protein ligase XIAP (Homo sapiens) (UniProt P98170); experiment: XIAP binders, primary screen, biophysical, small-molecule microarray, fluorescence 635 nm (AID 1181); conditions: small-molecule microarray binding, higher = more signal;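 also: score merges 667 nm emission and signal to noise over triplicate slides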
E3 ubiquitin-protein ligase XIAP (Homo sapiens), sequence (P98170 whole entry, looked up): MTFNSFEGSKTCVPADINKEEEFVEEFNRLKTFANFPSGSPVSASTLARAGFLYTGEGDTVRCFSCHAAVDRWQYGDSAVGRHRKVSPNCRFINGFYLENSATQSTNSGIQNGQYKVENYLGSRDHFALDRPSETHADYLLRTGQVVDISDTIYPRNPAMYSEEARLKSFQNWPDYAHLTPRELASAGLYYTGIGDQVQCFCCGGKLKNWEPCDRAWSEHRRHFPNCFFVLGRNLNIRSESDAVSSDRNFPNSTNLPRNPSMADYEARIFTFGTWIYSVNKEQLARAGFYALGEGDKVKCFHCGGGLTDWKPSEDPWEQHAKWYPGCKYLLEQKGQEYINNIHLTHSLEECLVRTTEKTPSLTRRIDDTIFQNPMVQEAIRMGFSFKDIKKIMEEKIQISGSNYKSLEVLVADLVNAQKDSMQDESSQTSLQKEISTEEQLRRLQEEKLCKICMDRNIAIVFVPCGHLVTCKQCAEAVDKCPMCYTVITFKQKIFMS

| Structure (SMILES) | z-score [1] | z-score [2] | z-score [3] | z-score [4] | z-score [5] | z-score [6] | z-score [7] | z-score [8] | z-score [9] | z-score [10] | z-score [11] | z-score [12] | z-score [13] | composite z-score [14] | z-score [15] | z-score [16] | z-score [17] | z-score [18] | z-score [19] | composite z-score [20] |
| --- | --- | --- | --- | --- | --- | --- | --- | --- | --- | --- | --- | --- | --- | --- | --- | --- | --- | --- | --- | --- |
| CCOC(=O)C[C@H]1[C@H](OC(=O)c2ccc(-c3ccccc3)cc2)[C@@H](NC(=O)Cc2ccc(OC)cc2)c2cc(OCCCO)ccc2N1C(=O)c1ccc2ccccc2n1 | -0.315 | -0.357 | 0.143 | -0.514 | -0.129 | 0.176 | 0.824 (inactive) | 0.0708 | -0.625 | 0.596 (inactive) | -0.458 | -0.533 (inactive) | -0.607 (inactive) | -0.236 (inactive) | 0.055 (inactive) | -0.586 (inactive) | -0.536 (inactive) | -0.485 (inactive) | -0.893 | 0.091 |
| Cc1cc(C)c(C(O)C2C=CC3C(=O)N(C)C(=O)C3N2Nc2ccccc2)c(C)c1 (stereo not given) | -1.02 | -0.904 | -0.798 | -0.305 | -0.681 | -1.73 | -1 (inactive) | -0.207 | 0.434 | -0.551 (inactive) | -1.03 | -0.0657 (inactive) | -1.1 (inactive) | 0.0016 (inactive) | 0.944 (inactive) | -0.362 (inactive) | -0.709 (inactive) | -0.456 (inactive) | -1.46 | 0.372 |
| COCCOC(=O)N1C(=O)[C@@]2(c3cc(C#CCCO)ccc31)[C@H](c1ccccc1OCCO)N1[C@H](c3ccccc3)[C@H](c3ccccc3)OC(=O)[C@H]1[C@@H]2C(=O)N1CCN(c2ncccn2)CC1 | -0.442 | -0.692 | 0.0682 | -0.448 | -0.0718 | 0.609 | 0.188 (inactive) | -0.0523 | -1.1 | -0.467 (inactive) | -0.0071 | 1.42 (inactive) | -0.285 (inactive) | -0.465 (inactive) | 1.6 (inactive) | 2.18 (inactive) | -0.0933 (inactive) | -0.27 (inactive) | -0.803 | -0.0304 |
| C=CCC(OC(C)=O)[C@@H]1[C@@H](N(Cc2cc3ccccc3o2)C(=O)c2ccc(C)cc2)c2cc(OCCCO)ccc2N1C(=O)c1ccc2ccccc2c1 (stereo not given in full) | 1.37 | 0.595 | 1.89 | 1.14 | 0.671 | 2.27 | -0.409 (inactive) | 0.33 | 0.748 | 1.43 (inactive) | 0.792 | -0.195 (inactive) | 0.951 (inactive) | -0.375 (inactive) | -0.583 (inactive) | 0.0749 (inactive) | 0.786 (inactive) | 1.02 (inactive) | 1.72 | 0.0015 |
